This is a sample that favours compounds with a hit; in the whole collection about 0.79% have one here.
BAP1 inh = blocks human BAP1 ubiquitin-AMC hydrolysis; Q92560; recombinant BAP1, Ub-AMC hydrolysis fluorescence kinetic; stronger effect = lower value; calls only at 20 µM; 0.48% of 72,000 active;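 active = activity remaining at or below 50% of control, provided the compound also passes the data quality filters; inactive = the rest, including low values that fail the filters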;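 also: 100% = DMSO wells rate and 0% = substrate alone blank rate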
sEH act = soluble epoxide hydrolase (human) activation. P34913. purified human sEH enzymatic activity, activator screen. activation, % at 2 µM. 0.04% of 91,000 active; in the data active = activation above about 37%
LYP act = LYP (human) phosphatase activation | Q9Y2R2 | recombinant LYP, DiFMUP fluorescence; 0 = plate median, 100 = signal doubled | activation, % at 2 µM | 0.11% of 96,000 active;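 active = activation at 2 µM above a set limit, the mean plus 5 SD, cut at about 37% in these data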
Target sequence (Q9Y2R2 whole entry, looked up): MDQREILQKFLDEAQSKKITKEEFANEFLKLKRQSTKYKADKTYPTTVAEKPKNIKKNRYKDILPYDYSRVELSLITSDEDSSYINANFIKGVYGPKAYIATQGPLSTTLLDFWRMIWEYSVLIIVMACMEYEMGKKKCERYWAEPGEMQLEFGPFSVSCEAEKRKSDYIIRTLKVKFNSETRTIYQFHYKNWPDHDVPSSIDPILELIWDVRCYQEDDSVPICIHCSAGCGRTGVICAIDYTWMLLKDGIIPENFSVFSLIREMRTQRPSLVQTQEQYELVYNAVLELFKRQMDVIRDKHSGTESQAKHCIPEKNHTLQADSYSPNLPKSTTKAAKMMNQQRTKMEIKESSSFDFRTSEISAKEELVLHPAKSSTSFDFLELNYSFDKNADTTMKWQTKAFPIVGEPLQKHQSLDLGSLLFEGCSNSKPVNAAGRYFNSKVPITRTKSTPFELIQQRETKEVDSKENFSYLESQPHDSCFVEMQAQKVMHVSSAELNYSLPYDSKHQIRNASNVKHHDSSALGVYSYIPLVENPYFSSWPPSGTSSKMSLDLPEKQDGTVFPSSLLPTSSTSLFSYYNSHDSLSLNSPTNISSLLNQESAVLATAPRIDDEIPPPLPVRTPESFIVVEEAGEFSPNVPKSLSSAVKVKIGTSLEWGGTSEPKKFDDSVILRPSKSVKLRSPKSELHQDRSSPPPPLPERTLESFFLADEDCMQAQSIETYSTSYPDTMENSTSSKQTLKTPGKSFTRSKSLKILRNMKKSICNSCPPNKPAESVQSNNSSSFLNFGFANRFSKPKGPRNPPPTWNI
sEH inh = blocks human soluble epoxide hydrolase activity; recombinant human sEH enzymatic activity assay; 0.34% of 91,000 active; P34913; AID 707; inhibition, % at 2 µM; in the data active = inhibition above about 80%
Candida biofilm = kills Candida albicans biofilms; C. albicans biofilm + clotrimazole, Alamar Blue; inhibition, % at 6 µM; 0.14% of 85,000 active; AID 834;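 active = inhibition above 20%; inactive = inhibition below 20%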;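 also: preformed 24 hr biofilms exposed to compound for 48 hr; 0% = biofilm without compound and 100% = blank killed by clotrimazole plus chlorhexidine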
LYP inh 2 = blocks human PTPN22 phosphatase activity; Q9Y2R2; recombinant LYP catalytic domain, DiFMUP fluorescence; inhibition, % at 2 µM; 0.21% of 96,000 active; AID 640;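 active = inhibition at 2 µM at or above a set limit, the screen mean plus 3 SD, cut at about 24% in these data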;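 also: 0% = DMSO with enzyme and 100% = enzyme fully blocked by orthovanadate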
BAP1 inh confirm = confirmation of human BAP1 enzyme inhibitors; shares compounds with BAP1 inh; purified BAP1, Ub-ethyl ester hydrolysis, HPLC; stronger effect = lower value; % of control activity, % at 20 µM; 8% of 310 active; AID 753;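 active = percent of control activity at or below 60%; inconclusive = HPLC trace unusable from injection failure or solvent front hiding peaks; inactive = the rest, plus ubiquitin peak ratio over a set limit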
* marks the source's active call; other numbers are inactive results; i = inactive; ? = inconclusive; . = no result shown; + = active, no number.

SMILES | BAP1 inh | sEH act | LYP act | sEH inh | Candida biofilm | LYP inh 2 | BAP1 inh confirm
Cn1nc(-c2ccc(Cl)cc2)c2cc(C(=O)NC3CC3)sc21 | + | -17 | -7 | 17 | 8 | 5 | 155
COc1ccc(-n2nc(C(=O)Nc3ccc4c(c3)OCO4)c3c4ccccc4n(C)c3c2=O)cc1 | + | 4 | 1 | -4 | 6 | 0 | 81
COc1cccc(N2CCC(=O)N2)c1 | i | . | . | . | . | . | .
CCCCCOC(=O)CSc1nc2c(c(=O)[nH]c(=O)n2C)n1CCc1ccccc1 | + | 1 | -11 | 4 | 4 | 10 | 96
CCOC(=O)c1cnc(SCC(=O)Nc2sc(C)c(C)c2C#N)nc1N | + | -6 | -9 | 5 | . | 8 | 31*
CCOC(=O)c1c(NC(=O)c2ccccc2F)sc(C(=O)Nc2ccccc2F)c1C | i | . | . | . | . | . | .
CCc1cc2cc3c(cc2nc1SCC(=O)Nc1cc(C)on1)OCO3 | + | 3 | 10 | -6 | 4 | -13 | 93
CCOc1ccccc1OCCn1nnc2ccccc21 | + | -6 | 2 | 10 | 0 | -8 | 105
CCOC(=O)c1c(NC(=O)c2ccc(S(=O)(=O)N3CCOCC3)cc2)sc2c1CCC2 | i | . | . | . | . | . | .
COc1ccccc1CN(Cc1cc2c(C)ccc(C)c2[nH]c1=O)Cc1nnnn1Cc1ccco1 | + | 4 | -7 | -5 | 4 | 4 | 94
O=C(Nc1cccc(Cl)c1)C1CCCN(S(=O)(=O)c2cnc[nH]2)C1 (stereo not drawn) | i | . | -3 | . | 13 | 0 | .
CN(C)CCN1C(=O)C(=O)/C(=C(/O)c2ccccc2)C1c1ccccc1 (stereo not drawn) | i | . | . | . | . | . | .
Nc1c(C(=O)NCc2ccco2)sc2nc3c(cc12)C(=O)CCC3 | + | -4 | -1 | 9 | 1 | 1 | 151
CCOc1ccc(-n2c(C)nc3c(cnn3-c3ccc(Cl)cc3)c2=O)cc1 | i | -2 | -13 | 0 | . | 10 | .
CN(C)CCOC(=O)C(c1ccccc1)c1ccccc1 | i | . | . | . | . | . | .
CCC(=O)c1ccc(N2CCCCCC2)c(F)c1 | i | . | 9 | . | 9 | -12 | .
CC(O)CNc1nc2c(c(=O)n(C)c(=O)n2C)n1Cc1ccccc1Cl (stereo not drawn) | i | . | . | . | . | . | .
Nc1c(C(=O)c2ccc(Br)s2)oc2ccccc12 | + | 5 | 8 | -7 | 4 | -10 | 81
CCOC(=O)c1oc2ccc(S(=O)(=O)n3nc(-c4ccc(OC)cc4)cc3N)cc2c1C | + | . | . | . | 7 | . | 75
Cc1ccc(-n2nnnc2SCC(=O)Nc2ccc3c(c2)COC3=O)cc1C | + | -50 | -10 | 50 | 0 | 8 | 77
O=C(O)c1nc(N2CCOCC2)nc(N2CCOCC2)n1 | . | -4 | -6 | 9 | 4 | 7 | .
Brc1ccc(C2Nc3cccc4cccc(c34)N2)o1 | + | 1 | 3 | 3 | 7 | -2 | 86
CCOC(=O)c1oc2ccc3c(c2c1C)C(=O)CC1(CCN(C(=O)OCC)CC1)O3 | + | . | . | . | . | . | 84
CC(C)(C)c1cc(CNC2CS(=O)(=O)C[C@@H]2O)cc(C(C)(C)C)c1O (stereo partly drawn) | i | 13 | 4 | -16 | 4 | -5 | .
O=C(Nc1ccc(N2CCN(C(=O)c3ccco3)CC2)c(Cl)c1)c1c(F)c(F)c(F)c(F)c1F | + | -2 | -2 | 4 | 9 | -2 | ?
SMILES | BAP1 inh | sEH act | LYP act | sEH inh | Candida biofilm | LYP inh 2 | BAP1 inh confirm
COc1cccc(/C=N/NC(=O)c2[nH]c(C)c(C(=O)N/N=C/c3cccc(OC)c3O)c2C)c1O | . | 3 | -11 | -1 | . | 14 | .
Cc1ccc(/C=N/NC(=O)CSCc2ccc(Cl)cc2)cc1 | . | -50 | 16 | 50 | . | -13 | .
CCCCOc1cccc(NC(=O)c2ccccc2OC)c1 | i | . | . | . | . | . | .
O=C(Nc1ccccc1NC(=O)NC1CCCCC1)NC1CCCCC1 | + | -10 | -13 | 9 | 1 | 10 | 104
Clc1ccccc1N1CCN(c2ncnc3nc[nH]c23)CC1 | i | . | . | . | -1 | . | .
COc1ccc(C)cc1NC(=O)CN1CCN(S(=O)(=O)c2ccc(C(C)C)cc2)CC1 | + | -2 | -8 | 4 | . | 12 | 111
CCc1cc(C(=O)Cc2cnn(-c3ccccc3)c2)c(O)cc1O | + | . | 7 | . | 1 | -10 | 129
CCSc1c(C(=O)NC)ccc2c1C(=O)c1ccccc1C2=O | . | 18 | -6 | -14 | 8 | 8 | .
Cc1nc(NC(=O)c2ccccc2[N+](=O)[O-])sc1C(C)(C)C | i | . | . | . | . | . | .
CCc1nc2c(cnn2-c2ccc(Cl)cc2)c(=O)n1-c1ccc(OC)cc1 | + | . | -6 | . | 2 | 4 | 89
Cc1ccc(C23CC4CC(CC(C(=O)N5CCCCC5)(C4)C2)C3)cc1 | i | . | . | . | . | . | .
CCn1c(=NC(=O)c2ccc(N3C(=O)CCC3=O)cc2)sc2c(OC)ccc(OC)c21 | + | . | . | . | 1 | . | 117
CCc1nnc2n1N=C(c1ccc(-c3ccc(Cl)cc3Cl)o1)CS2 | i | -5 | 6 | 5 | 1 | -2 | .
CCOC(=O)c1oc2ccc(S(=O)(=O)n3nc(-c4ccccc4)cc3N)cc2c1C | . | 4 | -4 | -5 | 8 | 4 | .
C[C@H]1c2cccc(O)c2C(O)=C2C(=O)[C@]3(O)C(O)=C(C(N)=O)C(=O)[C@@H](N(C)C)[C@@H]3[C@@H](O)[C@@H]21 | i | . | . | . | . | . | .
O=C(CCNS(=O)(=O)c1cccs1)Nc1nccs1 | . | . | 6 | . | 2 | -8 | .
CCn1c2c(c3cc(Br)ccc31)CCCC2O (stereo not drawn) | i | . | . | . | . | . | .
Cc1ccc2[nH]c(=O)c(CN(Cc3cccs3)Cc3nnnn3Cc3ccccc3)cc2c1 | + | . | . | . | 6 | . | 67
CCOC(=O)c1sc2nc(NC(=O)COc3ccccc3)sc2c1C | + | 3 | -4 | -2 | -1 | 2 | 78
CCn1c2ccccc2c2cc(NC(=O)CSc3nnc(C4CC4)n3Cc3ccco3)ccc21 | + | 4 | 1 | -6 | 6 | 2 | 100
C=CCn1cc(C(=O)NCc2ccco2)c(=O)c2cc(S(=O)(=O)N3CCCCCC3)ccc21 | + | -4 | -1 | 5 | . | 0 | 97
CC(C)c1cc(Nc2cccc(O)c2)cc(C(C)C)c1O | + | -6 | 2 | 6 | 3 | -4 | 82
COc1ccccc1NC(=O)c1ccc2c(c1)C(=O)N(c1ccc(I)cc1)C2=O | i | . | . | . | . | . | .
CCOC(=O)c1[nH]c(CSc2nnnn2-c2ccccc2C)c(C(=O)OCC)c1C | + | . | . | . | 6 | . | 93
Cc1ccccc1OCc1nnc(SCC(=O)Nc2ccc3c(c2)oc2ccccc23)n1C | + | -13 | 1 | 18 | 6 | 0 | 120
Cc1ccc(-c2cc(C(=O)OCC(=O)Nc3cc(C)on3)c3ccccc3n2)c(C)c1 | + | -6 | 4 | 5 | -3 | -6 | 90
CN(C)c1ccc(NC(=O)CSc2nc3ccccc3c(=O)n2C2CCCCC2)cc1 | + | -8 | -16 | 8 | 8 | 14 | 57*

Screens deposited in PubChem by several laboratories.
